Test results: PubChem BioAssay (EPA / NIEHS)
Records with an inconclusive call do not appear. A structure can be active in one record and inactive in another. Activity calls are given as the source filed them. Rule for the calls, unless noted: active = hit-call score of the fitted dose curve at least 0.9, where 1 is the maximum; inactive = score below 0.9.

What was measured:
[1] = system: guinea pig Dopamine Transporter (DAT), gene 100714898; test: NVS_TR_gDAT: NovaScreen (NVS) Transporter Assay for guinea pig Dopamine Transporter (DAT) (AID 2283369; active = hit-call score of the fitted dose curve at least 0.9, where 1 is the maximum;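 note: active compounds lower bound radioligand signal relative to DMSO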)
Procedure, shortened: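 Scintillation counts of filter-retained radioligand report binding to guinea pig striatal membranes after 2 h. Activity scored as signal loss relative to DMSO, first at 25 uM in duplicate, then in concentration series to 50 uM.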

[2] = biological target: Nucleoli Translocation, AR (gene 367) (UniProt P10275); test: UPITT_HCI_U2OS_AR_TIF2_Nucleoli_Agonist: University of Pittsburgh U2OS Androgen Receptor-Transcriptional Intermediary Factor 2 (AR-TIF2) Agonism High Content Imaging Assay for Nucleoli Translocation (AID 2283998; active = hit-call score of the fitted dose curve at least 0.9, where 1 is the maximum)
Chain of Nucleoli Translocation, AR (gene 367) (P10275 whole entry, looked up): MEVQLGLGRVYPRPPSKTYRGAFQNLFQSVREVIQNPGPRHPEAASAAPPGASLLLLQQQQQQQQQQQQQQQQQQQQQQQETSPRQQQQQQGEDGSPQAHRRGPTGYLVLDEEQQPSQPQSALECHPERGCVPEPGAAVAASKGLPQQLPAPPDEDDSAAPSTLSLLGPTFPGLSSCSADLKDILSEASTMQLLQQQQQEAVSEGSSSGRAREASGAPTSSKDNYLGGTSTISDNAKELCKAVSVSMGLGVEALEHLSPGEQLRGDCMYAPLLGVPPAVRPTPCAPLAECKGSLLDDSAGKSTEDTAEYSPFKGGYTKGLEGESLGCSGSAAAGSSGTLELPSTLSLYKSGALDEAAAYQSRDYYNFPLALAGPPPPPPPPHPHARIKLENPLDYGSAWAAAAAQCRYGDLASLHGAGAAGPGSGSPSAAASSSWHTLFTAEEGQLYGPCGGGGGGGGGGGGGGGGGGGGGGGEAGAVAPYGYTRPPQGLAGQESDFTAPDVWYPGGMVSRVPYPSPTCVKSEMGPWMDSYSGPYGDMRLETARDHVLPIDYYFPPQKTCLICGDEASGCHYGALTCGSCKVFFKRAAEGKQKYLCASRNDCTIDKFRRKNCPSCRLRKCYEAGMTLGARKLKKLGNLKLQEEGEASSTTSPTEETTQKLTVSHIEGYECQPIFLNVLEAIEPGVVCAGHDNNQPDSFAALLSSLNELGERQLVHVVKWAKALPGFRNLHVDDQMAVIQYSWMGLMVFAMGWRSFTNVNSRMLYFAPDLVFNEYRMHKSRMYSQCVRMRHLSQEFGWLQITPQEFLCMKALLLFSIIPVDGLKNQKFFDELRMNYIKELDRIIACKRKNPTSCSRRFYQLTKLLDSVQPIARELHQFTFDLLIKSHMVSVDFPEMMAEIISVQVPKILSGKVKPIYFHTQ
Procedure, shortened: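 Readout is red (AR-RFP) fluorescence localized to nucleoli, measured by high-content imaging and analysed for increase relative to DMSO. Compound series spanned 0.195 to 50 uM final in 0.5% DMSO.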

[3] = biological target: Ratio of Nucleoli Translocation and Cytoplasm, AR (gene 367) (UniProt P10275); test: UPITT_HCI_U2OS_AR_TIF2_Nucleoli_Cytoplasm_Ratio_Antagonist: University of Pittsburgh U2OS Androgen Receptor-Transcriptional Intermediary Factor 2 (AR-TIF2) Antagonism High Content Imaging Assay for Ratio of Nucleoli Translocation and Cytoplasm (AID 2283999; active = hit-call score of the fitted dose curve at least 0.9, where 1 is the maximum;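 note: antagonists lower the DHT-driven ratio of nucleolar to cytoplasmic red signal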)
Chain of Ratio of Nucleoli Translocation and Cytoplasm, AR (gene 367) (P10275 whole entry, looked up, the tested form may be a part): as the sequence (P10275 whole entry, looked up) above
Procedure, shortened: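 Human osteosarcoma U2OS line, AR fused to RFP, coactivator TIF2 fused to GFP. Cpds 20 uM final, 0.2% DMSO (screen); 0.195–50 uM final, 0.5% DMSO (CRC). Endpoint: nucleoli/cytoplasm red signal ratio, DHT as baseline, loss-of-signal antagonist mode.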

PGR (gene 5241) [4] = biological target: PGR (gene 5241) (UniProt P06401); test: TOX21_PR_BLA_Followup_Antagonist_ratio: Tox21 HEK293 Progesterone Receptor (PR) Antagonism Beta-lactamase Follow-Up Assay, Ratio (AID 2283934; active = hit-call score of the fitted dose curve at least 0.9, where 1 is the maximum)
Chain of PGR (gene 5241) (P06401 whole entry, looked up): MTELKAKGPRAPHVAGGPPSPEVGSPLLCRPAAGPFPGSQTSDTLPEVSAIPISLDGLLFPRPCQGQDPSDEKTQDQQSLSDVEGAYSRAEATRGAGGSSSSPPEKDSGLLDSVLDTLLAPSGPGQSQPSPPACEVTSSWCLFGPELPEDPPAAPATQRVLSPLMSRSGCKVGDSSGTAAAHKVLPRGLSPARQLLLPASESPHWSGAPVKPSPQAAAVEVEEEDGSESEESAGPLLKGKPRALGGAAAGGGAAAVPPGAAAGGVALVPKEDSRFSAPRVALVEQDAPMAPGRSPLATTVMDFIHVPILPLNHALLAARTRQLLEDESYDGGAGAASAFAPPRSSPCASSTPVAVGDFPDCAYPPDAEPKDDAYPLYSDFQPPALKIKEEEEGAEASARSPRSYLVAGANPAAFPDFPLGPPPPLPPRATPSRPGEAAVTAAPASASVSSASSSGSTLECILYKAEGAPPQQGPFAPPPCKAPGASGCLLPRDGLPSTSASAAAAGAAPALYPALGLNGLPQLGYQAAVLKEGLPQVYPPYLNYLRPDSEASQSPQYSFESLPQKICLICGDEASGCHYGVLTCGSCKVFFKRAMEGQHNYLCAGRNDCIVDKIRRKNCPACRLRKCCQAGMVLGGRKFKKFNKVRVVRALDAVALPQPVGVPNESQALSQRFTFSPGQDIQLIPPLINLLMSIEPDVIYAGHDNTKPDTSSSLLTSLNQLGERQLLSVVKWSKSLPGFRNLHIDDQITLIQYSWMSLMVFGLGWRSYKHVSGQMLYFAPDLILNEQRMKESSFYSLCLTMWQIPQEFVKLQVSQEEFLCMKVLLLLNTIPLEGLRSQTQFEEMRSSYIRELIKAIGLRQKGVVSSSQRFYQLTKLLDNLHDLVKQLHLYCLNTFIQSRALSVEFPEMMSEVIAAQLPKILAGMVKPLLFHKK
Procedure, shortened: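 HEK293T PR-UAS-bla, 2% CS-FBS; 6 hr plating, then cpd + R5020 (1 nM final), 16 hr 37C/5% CO2. B/G FRET substrate 2 h RT. Ratio ch2/ch1 vs DMSO; CellTiter-Glo viability multiplexed, autofluorescence checked.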

PGR (gene 5241) [5] = biological target: PGR (gene 5241) (UniProt P06401); test: TOX21_PR_LUC_Followup_Antagonist: Tox21 HEK293 Progesterone Receptor (PR) Antagonism Luciferase Follow-Up Assay (AID 2283938; active = hit-call score of the fitted dose curve at least 0.9, where 1 is the maximum;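 note: curve fitted upward as signal gain over DMSO baseline despite antagonist label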)
Procedure, shortened: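 Cells are grown 5 days in charcoal-stripped-FBS assay medium, plated, left 5 h, then dosed with compound and incubated 16 h. ONE-Glo reagent is added and luminescence read after 30 min.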

[6] = biological target: Cytochrome P450 2C19 (Homo sapiens) (UniProt P33261); test: NVS_ADME_hCYP2C19: NovaScreen (NVS) CYP450-related Enzyme Activity (ADME) Assay for human CYP2C19 (AID 2283113; active = hit-call score of the fitted dose curve at least 0.9, where 1 is the maximum;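 for AC50: potency for inhibition seen as loss of fluorescent signal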)
Procedure, shortened: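 Fluorescence intensity was measured 1 hour after chemicals were added to insect-cell-derived recombinant CYP2C19 with fluorogenic substrate. Decreased signal versus acetonitrile control was taken as reduced enzyme activity; initial testing used 10 uM in duplicate.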

[7] = biological target: human Matrix Metalloproteinase-9 (MMP9), MMP9 (gene 4318) (UniProt P14780); test: NVS_ENZ_hMMP9: NovaScreen (NVS) Enzymatic Assay for human Matrix Metalloproteinase-9 (MMP9) (AID 2283190; active = hit-call score of the fitted dose curve at least 0.9, where 1 is the maximum;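 note: cell-free recombinant MMP9 protease activity read by fluorescent substrate signal; active means inhibition seen as loss of fluorescence signal versus DMSO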)
Chain of human Matrix Metalloproteinase-9 (MMP9), MMP9 (gene 4318) (P14780 whole entry, looked up): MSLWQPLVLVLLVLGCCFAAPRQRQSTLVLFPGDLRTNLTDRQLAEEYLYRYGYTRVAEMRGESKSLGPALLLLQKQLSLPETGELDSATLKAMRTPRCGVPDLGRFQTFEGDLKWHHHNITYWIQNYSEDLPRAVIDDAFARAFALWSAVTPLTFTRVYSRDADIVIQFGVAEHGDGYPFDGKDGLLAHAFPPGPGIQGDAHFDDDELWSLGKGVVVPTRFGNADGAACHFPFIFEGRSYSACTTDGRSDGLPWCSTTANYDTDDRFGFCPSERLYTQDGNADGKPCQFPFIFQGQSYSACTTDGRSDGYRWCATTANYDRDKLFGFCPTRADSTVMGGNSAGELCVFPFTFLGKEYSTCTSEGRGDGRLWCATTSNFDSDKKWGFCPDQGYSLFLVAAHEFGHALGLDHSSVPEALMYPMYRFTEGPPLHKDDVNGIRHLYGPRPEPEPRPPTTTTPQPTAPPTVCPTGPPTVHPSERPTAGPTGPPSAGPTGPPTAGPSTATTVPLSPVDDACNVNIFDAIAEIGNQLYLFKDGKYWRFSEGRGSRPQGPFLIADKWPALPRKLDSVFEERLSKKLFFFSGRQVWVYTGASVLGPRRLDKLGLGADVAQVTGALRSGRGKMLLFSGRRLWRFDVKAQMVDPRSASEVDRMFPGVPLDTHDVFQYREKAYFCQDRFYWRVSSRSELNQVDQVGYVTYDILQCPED
Procedure, shortened: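 Extracted enzyme, fluorescent substrate, 1 h post-dose read. Single conc 25 uM in duplicate, then concentration series for actives. Activity = signal loss relative to DMSO negative control.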

[8] = read-out: Collagen I, COL1A1 (gene 1277); test: BSK_hDFCGF_CollagenI: BioMAP Diversity Plus: hDFCGF Assay for Collagen I Biomarker Activity (AID 2284250); details: primary human foreskin fibroblasts
Procedure, shortened: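 Human skin primary fibroblasts dosed with test chemical, harvested at 24 h, Collagen I quantified by ELISA; parallel SRB staining (0.1% SRB after 10% TCA fixation, 560 nm) tracked cytotoxicity.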

[9] = read-out: Interleukin-8 (IL8), CXCL8 (gene 3576); test: BSK_KF3CT_IL8: BioMAP Diversity Plus: KF3CT Assay for Interleukin-8 (IL8) Biomarker Activity (AID 2284254); details: primary human keratinocytes with fibroblasts
Procedure, shortened: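 Chemicals were added to co-cultured human keratinocytes and foreskin fibroblasts, incubated 24 h, then IL-8 was quantified by ELISA. Cytotoxicity was tracked by sulforhodamine B total-protein staining in parallel cultures.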

KRT18 (gene 3875) = test: BSK_BE3C_Keratin818: BioMAP Diversity Plus: BE3C Assay for Keratin 818 Biomarker Activity (AID 2284282); details: primary human bronchial epithelial cells
Procedure, shortened: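 Chemicals are added to human lung bronchial epithelial primary cells (BE3C system) and incubated 24 h. Keratin 8/18 is then measured by ELISA, with parallel SRB total-protein staining gauging overt cytotoxicity.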

[10] = biological target: Androgen Receptor/SRC-1 Co-activator, AR (gene 367) (UniProt P10275); test: OT_AR_ARSRC1_0960: Odyssey Thera (OT) 16-hour HEK293T Protein-Complementation Assay for Androgen Receptor/SRC-1 Co-activator (AID 2283353; active = hit-call score of the fitted dose curve at least 0.9, where 1 is the maximum;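 note: actives raise the signal above DMSO so potency reflects increased AR and SRC-1 complex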)
Chain of Androgen Receptor/SRC-1 Co-activator, AR (gene 367) (P10275 whole entry, looked up, the tested form may be a part): as the sequence (P10275 whole entry, looked up) above
Procedure, shortened: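 Split-Venus PCA, AR/SRC-1 fusions, stable HEK293T; 16 h compound exposure; imaged at 488 and 635 nm; N/C ratio (488 nm channel), min 400 cells/image; positive-direction fit, DMSO baseline.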

[11] = biological target: Androgen Receptor/SRC-1 Co-activator, AR (gene 367) (UniProt P10275); test: OT_AR_ARSRC1_0480: Odyssey Thera (OT) 8-hour HEK293T Protein-Complementation Assay for Androgen Receptor/SRC-1 Co-activator (AID 2283354; active = hit-call score of the fitted dose curve at least 0.9, where 1 is the maximum;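 note: hits raise the complementation signal above DMSO so AC50 marks enhancers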)
Procedure, shortened: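 Measures AR/SRC-1 binding by Venus YFP fragment complementation in HEK293T stable lines at 8 h post-dose. Imaging quantifies the 488nm nucleus/cytoplasm ratio in ≥400 cells; DMSO defines baseline.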

[12] = biological target: human Norepinephrine Transporter (NET), SLC6A2 (gene 6530) (UniProt P23975); test: NVS_TR_hNET: NovaScreen (NVS) Transporter Assay for human Norepinephrine Transporter (NET) (AID 2283377; active = hit-call score of the fitted dose curve at least 0.9, where 1 is the maximum;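 note: cell-free membrane protein extracted from CHO cells expressing human NET; displacement of radioligand from human NET seen as loss of scintillation signal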)
Chain of human Norepinephrine Transporter (NET), SLC6A2 (gene 6530) (P23975 whole entry, looked up): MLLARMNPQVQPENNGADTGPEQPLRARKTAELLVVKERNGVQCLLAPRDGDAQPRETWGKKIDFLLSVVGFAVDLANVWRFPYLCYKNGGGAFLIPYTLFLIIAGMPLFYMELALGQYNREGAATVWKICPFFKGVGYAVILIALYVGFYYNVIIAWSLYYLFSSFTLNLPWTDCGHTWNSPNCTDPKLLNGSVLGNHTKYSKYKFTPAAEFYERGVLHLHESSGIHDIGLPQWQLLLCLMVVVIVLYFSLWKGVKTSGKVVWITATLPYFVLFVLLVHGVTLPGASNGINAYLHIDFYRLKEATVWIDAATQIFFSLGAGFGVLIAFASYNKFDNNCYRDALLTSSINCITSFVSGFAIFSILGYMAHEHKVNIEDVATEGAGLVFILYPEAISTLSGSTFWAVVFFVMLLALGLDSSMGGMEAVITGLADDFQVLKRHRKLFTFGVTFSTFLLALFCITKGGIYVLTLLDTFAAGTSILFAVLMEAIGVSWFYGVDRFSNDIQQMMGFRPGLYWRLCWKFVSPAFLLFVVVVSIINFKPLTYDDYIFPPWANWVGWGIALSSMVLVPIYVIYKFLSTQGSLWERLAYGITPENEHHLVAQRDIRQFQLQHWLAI
Procedure, shortened: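 Scintillation counts of filter-retained radioligand served as the readout, taken 1 h post-dosing in a cell-free CHO-derived system. Test chemicals ran first at 25 uM in duplicate; confirmed hits were retested across concentrations.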

[13] = CCTE_Shafer_MEA_dev_correlation_coefficient_mean: CCTE's Neural Network Formation Assay for Mean Correlation Coefficient, Shafer Lab (AID 2284093);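 for AC50: well mean pairwise spike train correlation integrated as AUC over recording days 5 to 12; potency fitted for loss of correlation relative to DMSO vehicle wells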
Procedure, shortened: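 Rat cortical cultures, 1.5 x 10^5 cells/well, dosed from day 0 for 12 days. Spontaneous spikes recorded DIV 5/7/9/12; electrode-pair correlation coefficients averaged, AUC taken. Fit in loss direction vs DMSO.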

[14] = TAMU_PeakParms_SingleDonor1434_Chronotropy: Texas A&M University (TAMU) 1.5-hr Human Induced Pluripotent Stem Cell (iPSC)-derived Cardiomyocytes Calcium (Ca+2) Flux Assay for Cardiotoxicity: Chronotropy (changes in peak frequency) (AID 2284217); details: actives raise or lower the signal
Procedure, shortened: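 iPSC-CMs, donor 1434; 4 conc (0.2–100 uM), 0.5% v/v DMSO, 90 min, 37C/5% CO2; Ca2+ flux fluorescence → peak.freq.avg; peak.freq.avg = 0 dropped; bidirectional fit vs DMSO; EC05 POD.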

[15] = biological target: human Caspase 5 (CASP5), CASP5 (gene 838) (UniProt P51878); test: NVS_ENZ_hCASP5: NovaScreen (NVS) Enzymatic Assay for human Caspase 5 (CASP5) (AID 2283137; active = hit-call score of the fitted dose curve at least 0.9, where 1 is the maximum)
Chain of human Caspase 5 (CASP5), CASP5 (gene 838) (P51878 whole entry, looked up): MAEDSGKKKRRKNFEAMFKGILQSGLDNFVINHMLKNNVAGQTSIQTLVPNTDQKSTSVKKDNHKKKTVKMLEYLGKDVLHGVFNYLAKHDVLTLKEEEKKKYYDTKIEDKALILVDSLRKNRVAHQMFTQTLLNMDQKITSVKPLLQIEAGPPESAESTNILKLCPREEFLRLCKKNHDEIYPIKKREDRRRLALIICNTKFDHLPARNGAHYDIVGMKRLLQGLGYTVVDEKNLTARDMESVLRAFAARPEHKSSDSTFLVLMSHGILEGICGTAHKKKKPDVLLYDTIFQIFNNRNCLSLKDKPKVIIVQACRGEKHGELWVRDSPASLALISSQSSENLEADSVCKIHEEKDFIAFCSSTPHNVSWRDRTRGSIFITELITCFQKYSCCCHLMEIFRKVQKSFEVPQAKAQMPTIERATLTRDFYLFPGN
Procedure, shortened: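 E. coli-derived enzyme, cell-free, 2 h incubation, fluorescence intensity. 25 uM duplicate single-point; hits → concentration series to 50 uM. DMSO baseline, positive/negative controls on every plate.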

[16] = CCTE_Deisenroth_5AR_NBTE_acceptor: CCTE's 5alpha-reductase NanoBRET Target Engagement Assay - Autofluorescence Screen, Deisenroth Lab (AID 2284321); details: actives raise or lower the signal;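 note: compound fluorescence in the acceptor channel under 460 nm excitation flags autofluorescence artifacts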
Procedure, shortened: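 Acceptor fluorescence intensity was read as an artifact-detection endpoint. Test chemicals at an assumed nominal 100 uM were excited at 460 nm across three independent runs. Activity was fitted bidirectionally against DMSO.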

[17] = CPHEA_Stoker_NIS_Cytotoxicity: Cytotoxicity Assessment for CPHEA's Radioactive Iodide Uptake (RAIU) Assay for Sodium/Iodide Symporter (NIS) Inhibition, Stoker and Laws Labs (AID 2283897; active = hit-call score of the fitted dose curve at least 0.9, where 1 is the maximum)
Procedure, shortened: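 hNIS-HEK293T-EPA human kidney cells were exposed for 2 hours at room temperature to test chemicals (0.001–100uM, 0.5% final DMSO) in HEPES-buffered HBSS, pH 7.4. Viability was read as ATP content by luciferase bioluminescence, loss of signal versus DMSO.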

[18] = CCTE_Simmons_CellTiterGLO_HEK293T: Viability Assessment in CCTE's Assays for Thyroperoxidase (TPO) Inhibition, Simmons Lab (AID 2283665; active = hit-call score of the fitted dose curve at least 0.9, where 1 is the maximum;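 note: cells exposed to compound for 24 h before readout; actives reduce ATP signal below DMSO vehicle meaning cytotoxicity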)
Procedure, shortened: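 HEK293T, 10 000 cells/well, DMEM + 1% FBS; 8-pt titration 5 nM–87.5 uM [final], 0.5% DMSO; 24 hr, 37C, 5% CO2; CellTiter-Glo luminescence; n=3 biological replicates.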

[19] = biological target: human Peroxisome Proliferator-activated Receptor alpha (PPARa), PPARA (gene 5465) (UniProt Q07869); test: NVS_NR_hPPARa: NovaScreen (NVS) Nuclear Receptor Binding Assay for human Peroxisome Proliferator-activated Receptor alpha (PPARa) (AID 2283359; active = hit-call score of the fitted dose curve at least 0.9, where 1 is the maximum;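 note: activity means loss of TR-FRET signal versus DMSO baseline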)
Chain of human Peroxisome Proliferator-activated Receptor alpha (PPARa), PPARA (gene 5465) (Q07869 whole entry, looked up): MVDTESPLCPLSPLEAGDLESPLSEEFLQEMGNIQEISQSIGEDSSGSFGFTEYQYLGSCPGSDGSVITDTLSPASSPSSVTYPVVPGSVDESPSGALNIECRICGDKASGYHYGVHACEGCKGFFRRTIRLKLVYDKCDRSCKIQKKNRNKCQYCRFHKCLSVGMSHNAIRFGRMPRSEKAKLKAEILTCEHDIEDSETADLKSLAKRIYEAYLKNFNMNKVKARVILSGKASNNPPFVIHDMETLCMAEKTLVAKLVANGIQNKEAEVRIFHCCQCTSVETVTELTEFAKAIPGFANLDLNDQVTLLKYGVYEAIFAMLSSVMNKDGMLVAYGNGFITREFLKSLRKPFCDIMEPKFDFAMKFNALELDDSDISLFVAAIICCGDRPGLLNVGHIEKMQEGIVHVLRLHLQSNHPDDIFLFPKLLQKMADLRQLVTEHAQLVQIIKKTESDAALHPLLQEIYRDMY
Procedure, shortened: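 Chemicals were first screened in duplicate at 25 uM, and active ones were retested across concentration series. Binding was monitored by TR-FRET one hour after dosing, with decreased signal against DMSO counted as activity.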

Question: For `CNC(=O)Oc1cc(C)c(SC)c(C)c1`, which AC50 [1] is on record?
Answer: Its AC50 is 25000 nM (active).

Question: And the AC50 [2]?
Answer: Its AC50 is 50000 nM (active).

Question: What about the outcome [2] of the same molecule?
Answer: The outcome was “inactive”.

Question: What about the outcome [3] of the same molecule?
Answer: Its outcome is “inactive”.

Question: For `N#Cc1cc(I)c(O)c(I)c1`, which outcome (PGR (gene 5241) [4]) is on record?
Answer: The outcome was “inactive”.

Question: What about the AC50 (PGR (gene 5241) [5]) of the same molecule?
Answer: The AC50 was 29900 nM (active).

Question: For `COC(C)(C)CCC[C@H](C)C/C=C/C(C)=C/C(=O)OC(C)C`, which AC50 [6] is on record?
Answer: Its AC50 is 992 nM (active).

Question: With `C[N+](=O)[O-]` as the molecule, how does the AC50 [7] read?
Answer: Its AC50 is 1450 nM (active).

Question: Which outcome [8] does the source give for `COc1ccc(CO)cc1` here?
Answer: The outcome was “inactive”.

Question: And the outcome [9]?
Answer: Its outcome is “inactive”.

Question: What about the outcome (KRT18 (gene 3875)) of the same molecule?
Answer: Its outcome is “inactive”.

Question: With `CC1(C)[C@H](C(=O)O[C@H](C#N)c2cccc(Oc3ccccc3)c2)[C@@H]1C=C(Br)Br` as the molecule, how does the AC50 [6] read?
Answer: The AC50 was 134 nM (active).

Question: And the outcome [6]?
Answer: Its outcome is “inactive”.

Question: What about the outcome [10] of the same molecule?
Answer: Its outcome is “inactive”.

Question: What about the outcome [11] of the same molecule?
Answer: Its outcome is “inactive”.

Question: What about the AC50 [12] of the same molecule?
Answer: The AC50 was 32800 nM (active).

Question: And the AC50 [13]?
Answer: The AC50 was 2040 nM (active).

Question: What about the outcome [14] of the same molecule?
Answer: Its outcome is “inactive”.

Question: For `O=c1c2ccccc2c(=O)c2c1cc(Cl)c1[nH]c3c([nH]c12)c(Cl)cc1c(=O)c2ccccc2c(=O)c13`, which AC50 [15] is on record?
Answer: Its AC50 is 296 nM (active).

Question: What does the source list for `Oc1ccc(C2(c3ccc(O)cc3)c3ccccc3-c3ccccc32)cc1`?
Answer: AC50 [8]: 151 nM (active); outcome [8]: inactive; AC50 [9]: 8380 nM (active); outcome [9]: inactive; AC50 (KRT18 (gene 3875)): 150 nM (active); outcome (KRT18 (gene 3875)): inactive

Question: For `Oc1cc(Cl)ccc1Cl`, which outcome [16] is on record?
Answer: Its outcome is “inactive”.

Question: Which outcome [13] does the source give for `CNC(=N[N+](=O)[O-])NCC1CCOC1` (configuration not stated) here?
Answer: Its outcome is “inactive”.

Question: For `O=[N+]([O-])O`, which outcome [17] is on record?
Answer: The outcome was “inactive”.

Question: And the outcome [8]?
Answer: The outcome was “inactive”.

Question: And the outcome [9]?
Answer: The outcome was “inactive”.

Question: And the outcome (KRT18 (gene 3875))?
Answer: Its outcome is “inactive”.

Question: For `CCOC(=O)NC(=S)Nc1ccccc1NC(=S)NC(=O)OCC`, which AC50 [6] is on record?
Answer: The AC50 was 2840 nM (active).

Question: With `O=C(CCl)c1ccccc1` as the molecule, how does the AC50 [18] read?
Answer: Its AC50 is 43800 nM (active).

Question: And the outcome [17]?
Answer: Its outcome is “inactive”.

Question: For `[CH3][Sn]([CH3])([Cl])[Cl]`, which outcome [19] is on record?
Answer: The outcome was “inactive”.

Question: For `O=C1C(Cl)=C(Cl)C(=O)C(Cl)=C1Cl`, which AC50 [15] is on record?
Answer: The AC50 was 148 nM (active).

Question: For `CC(C)(c1cc(Cl)c(O)c(Cl)c1)c1cc(Cl)c(O)c(Cl)c1`, which AC50 [19] is on record?
Answer: Its AC50 is 20200 nM (active).

Question: And the AC50 (PGR (gene 5241) [5])?
Answer: The AC50 was 17200 nM (active).

Question: Which outcome [10] does the source give for `O=CNC(N1CCN(C(NC=O)C(Cl)(Cl)Cl)CC1)C(Cl)(Cl)Cl` (configuration not stated) here?
Answer: Its outcome is “inactive”.

Question: What about the outcome [11] of the same molecule?
Answer: The outcome was “inactive”.

Question: For `O=C(NCNC(=O)NC1C(=O)NC(=O)N1CO)NC1C(=O)NC(=O)N1CO` (configuration not stated), which outcome [10] is on record?
Answer: Its outcome is “inactive”.

Question: What about the outcome [11] of the same molecule?
Answer: Its outcome is “inactive”.
